Reference: PubChem BioAssay (EPA / NIEHS)
Records with an inconclusive call do not appear. The source holds several records for some structures; these can differ, active in one and inactive in another. The source made the active and inactive calls. Rule for the calls, unless noted: active = hit-call score of the fitted dose curve at least 0.9, where 1 is the maximum; inconclusive = response in the unintended direction; inactive = score below 0.9.

Experiments:
[1] = read-out: sulfotransferase 2A1 (SULT2A1), SULT2A1 (gene 6822); test: LTEA_HepaRG_SULT2A1: Life Technologies and Expression Analysis (LTEA) Assay for sulfotransferase 2A1 (SULT2A1) using HepaRG (AID 2283531; active = hit-call score of the fitted dose curve at least 0.9, where 1 is the maximum; inactive = score below 0.9); conditions: mRNA level, 48 h; actives raise or lower the signal
Method in brief: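 Gene-expression endpoint in a human liver cell line: SULT2A1 mRNA change after 48 h chemical treatment, curves fitted in both directions relative to 0.5% DMSO vehicle. Concentrations spanned eight half-log steps from 100 uM.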

[2] = read-out: Transforming Growth Factor (TGFA), TGFA (gene 7039); test: LTEA_HepaRG_TGFA: Life Technologies and Expression Analysis (LTEA) Assay for Transforming Growth Factor (TGFA) using HepaRG (AID 2283532; active = hit-call score of the fitted dose curve at least 0.9, where 1 is the maximum; inactive = score below 0.9); conditions: mRNA level, 48 h; actives raise or lower the signal
Method in brief: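 HepaRG (human liver line), 48 h exposure, 8 conc. half-log down from 100 uM, 0.5% DMSO vehicle, duplicates; serum-free induction medium. TGFA mRNA by TaqMan qRT-PCR, ACTB/GAPDH/POLR2A normalization; gain/loss fit vs DMSO.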

[3] = read-out: Transforming Growth Factor (TGFB1), TGFB1 (gene 7040); test: LTEA_HepaRG_TGFB1: Life Technologies and Expression Analysis (LTEA) Assay for Transforming Growth Factor (TGFB1) Transporter using HepaRG (AID 2283533; active = hit-call score of the fitted dose curve at least 0.9, where 1 is the maximum; inactive = score below 0.9); conditions: mRNA level, 48 h; actives raise or lower the signal
Method in brief: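 Eight-point concentration-response (max 100 uM, half-log) in HepaRG under serum-free induction conditions, 48 h. TGFB1 mRNA by qRT-PCR, housekeeping-normalized.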

[4] = read-out: TIMP1, TIMP1 (gene 7076); test: LTEA_HepaRG_TIMP1: Life Technologies and Expression Analysis (LTEA) Assay for TIMP1 using HepaRG (AID 2283534; active = hit-call score of the fitted dose curve at least 0.9, where 1 is the maximum; inactive = score below 0.9;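 note: TaqMan qRT-PCR signal normalized to ACTB GAPDH and POLR2A housekeeping genes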); conditions: mRNA level, 48 h; actives raise or lower the signal
Method in brief: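 TIMP1 induction or repression in HepaRG cells after 48 h chemical exposure (eight concentrations, highest 100 uM), assessed by normalized qRT-PCR with bidirectional fitting to DMSO controls.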

[5] = read-out: Tumor necrosis factor receptor 1 (TNFRSF1A), TNFRSF1A (gene 7132); test: LTEA_HepaRG_TNFRSF1A: Life Technologies and Expression Analysis (LTEA) Assay for Tumor necrosis factor receptor 1 (TNFRSF1A) using HepaRG (AID 2283535; active = hit-call score of the fitted dose curve at least 0.9, where 1 is the maximum; inactive = score below 0.9); conditions: mRNA level, 48 h; actives raise or lower the signal
Method in brief: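 Assay uses 48 h chemical treatment of differentiated HepaRG monolayers, tested in duplicate at eight concentrations from 100 uM downward in 0.5% DMSO. mRNA is normalized to ACTB, GAPDH and POLR2A, with induction or suppression fitted relative to vehicle.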

[6] = read-out: Thyroid Hormone Responsive (THRSP), THRSP (gene 7069); test: LTEA_HepaRG_THRSP: Life Technologies and Expression Analysis (LTEA) Assay for Thyroid Hormone Responsive (THRSP) using HepaRG (AID 2283536; active = hit-call score of the fitted dose curve at least 0.9, where 1 is the maximum; inactive = score below 0.9); conditions: mRNA level, 48 h; actives raise or lower the signal
Method in brief: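 mRNA induction or loss relative to 0.5% DMSO vehicle was fitted bidirectionally across an eight-point curve whose highest exposure was 100 uM. Human HepaRG liver cells received chemicals in duplicate over 48 h before RNA extraction.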

[7] = read-out: Cellular tumor antigen p53 (Homo sapiens) (UniProt P04637); test: LTEA_HepaRG_TP53: Life Technologies and Expression Analysis (LTEA) Assay for Tumor Protein P53 (TP53) using HepaRG (AID 2283537; active = hit-call score of the fitted dose curve at least 0.9, where 1 is the maximum; inactive = score below 0.9); conditions: mRNA level, 48 h; actives raise or lower the signal
Method in brief: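 Differentiated HepaRG cells in serum-free induction medium exposed 48 h in duplicate to 8 half-log concentrations, top 100 uM, 0.5% DMSO. TP53 mRNA by TaqMan qRT-PCR (Fluidigm), normalized to ACTB, GAPDH, POLR2A; fitted bidirectionally versus DMSO.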

[8] = read-out: UDP glucuronosyltransferase (UGT1A1), UGT1A1 (gene 54658); test: LTEA_HepaRG_UGT1A1: Life Technologies and Expression Analysis (LTEA) Assay for UDP glucuronosyltransferase (UGT1A1) using HepaRG (AID 2283538; active = hit-call score of the fitted dose curve at least 0.9, where 1 is the maximum; inactive = score below 0.9); conditions: mRNA level, 48 h; actives raise or lower the signal
Method in brief: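 Differentiated human HepaRG cells in serum-free induction medium were exposed in duplicate for 48 h to eight half-log concentrations up to 100 uM in 0.5% DMSO. UGT1A1 mRNA was quantified by TaqMan qRT-PCR, normalized to ACTB, GAPDH and POLR2A, and fitted bidirectionally against DMSO.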

[9] = read-out: UDP glucuronosyltransferase (UGT1A6), UGT1A6 (gene 54578); test: LTEA_HepaRG_UGT1A6: Life Technologies and Expression Analysis (LTEA) Assay for UDP glucuronosyltransferase (UGT1A6) using HepaRG (AID 2283539; active = hit-call score of the fitted dose curve at least 0.9, where 1 is the maximum; inactive = score below 0.9); conditions: mRNA level, 48 h; actives raise or lower the signal
Method in brief: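 Measures mRNA change in HepaRG hepatic cells exposed 48 h to chemicals (eight-point, maximum 100 uM, 0.5% DMSO vehicle) in serum-free induction medium. Expression normalized to endogenous controls; DMSO served as negative control and baseline.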

[10] = read-out: X-box binding protein 1 (XBP1), XBP1 (gene 7494); test: LTEA_HepaRG_XBP1: Life Technologies and Expression Analysis (LTEA) Assay for X-box binding protein 1 (XBP1) using HepaRG (AID 2283540; active = hit-call score of the fitted dose curve at least 0.9, where 1 is the maximum; inactive = score below 0.9); conditions: mRNA level, 48 h; actives raise or lower the signal
Method in brief: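 Eight concentrations (half-log, highest 100 uM, 0.5% DMSO) tested in duplicate on HepaRG cells over 48 h in serum-free induction medium; qRT-PCR of XBP1 normalised to ACTB, GAPDH, POLR2A.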

[11] = LTEA_HepaRG_LDH_cytotoxicity: Cytotoxicity Assessment in the Life Technologies and Expression Analysis (LTEA) Assay (AID 2283563)
Method in brief: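 Spent-medium LDH after 48 h chemical exposure of HepaRG cells in serum-free induction medium; eight concentrations, half-log dilutions from 100 uM, duplicate wells, fitted upward relative to 0.5% DMSO.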

[12] = TOX21_p53_BLA_p2_viability: Viability Assessment in the Tox21 HCT-116 p53 Agonism Beta-lactamase Assay, Phase 2 (AID 2283591);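 note: compound exposure lasted 16 h at 37 °C; actives lower the ATP signal meaning cytotoxicity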
Method in brief: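 Cytotoxicity readout: CellTiter-Glo ATP luminescence, 30 min at room temperature, after the beta-lactamase read. Cells were HCT116 exposed 16 h at 37C to compounds pin-transferred at 217-fold dilution from DMSO stocks.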

[13] = target: Cellular tumor antigen p53 (Homo sapiens) (UniProt P04637); test: TOX21_p53_BLA_p2_ratio: Tox21 HCT-116 p53 Agonism Beta-lactamase Assay, Ratio, Phase 2 (AID 2283592)
Cellular tumor antigen p53 (Homo sapiens), sequence (P04637 whole entry, looked up): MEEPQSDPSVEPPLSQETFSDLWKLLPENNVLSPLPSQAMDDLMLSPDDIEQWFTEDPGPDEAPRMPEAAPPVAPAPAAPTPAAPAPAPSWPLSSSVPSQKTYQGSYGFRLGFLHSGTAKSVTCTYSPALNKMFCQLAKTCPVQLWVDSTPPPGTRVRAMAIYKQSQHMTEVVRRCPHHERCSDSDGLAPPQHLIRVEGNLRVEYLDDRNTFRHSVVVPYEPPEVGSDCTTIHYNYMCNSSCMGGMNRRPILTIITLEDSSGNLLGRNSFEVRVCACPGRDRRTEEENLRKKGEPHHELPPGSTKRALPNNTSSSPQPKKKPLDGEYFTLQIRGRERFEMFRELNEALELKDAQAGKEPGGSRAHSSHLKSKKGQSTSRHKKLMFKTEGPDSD
Method in brief: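 Human colon HCT116 cells with an inducible p53 beta-lactamase reporter are exposed to test chemicals for 16 h at 37C. Reporter induction is read as the 460/530 nm emission ratio after CCF4-AM loading, normalized to DMSO.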

[14] = TOX21_p53_BLA_p3_viability: Viability Assessment in the Tox21 HCT-116 p53 Agonism Beta-lactamase Assay, Phase 3 (AID 2283593);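 note: cells exposed to compound for 16 h before reading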
Method in brief: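 Cellular ATP was quantified by CellTiter-Glo luminescence, read after 30 min at room temperature. Beforehand, HCT116 cells (4000/well) received compound 5 h post-seeding, 217-fold diluted from DMSO, then incubated 16 h at 37C.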

[15] = target: Cellular tumor antigen p53 (Homo sapiens) (UniProt P04637); test: TOX21_p53_BLA_p3_ratio: Tox21 HCT-116 p53 Agonism Beta-lactamase Assay, Ratio, Phase 3 (AID 2283596)
Method in brief: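 HCT116 p53-bla cells (4000/well) given compound in DMSO (217-fold dilution) after 5 h, incubated 16 h at 37C. CCF4-AM substrate 2 h at room temperature; 460/530 nm emission ratio, gain fitted against DMSO.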

[16] = TOX21_p53_BLA_p4_viability: Viability Assessment in the Tox21 HCT-116 p53 Agonism Beta-lactamase Assay, Phase 4 (AID 2283597);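 note: hits lower the luminescence signal meaning cytotoxicity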
Method in brief: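 Luminescent ATP readout (CellTiter-Glo, 30 min, room temperature) in the same wells as the p53 bla ratio. HCT116 cells were treated for 16 h at 37C with DMSO-dissolved compounds.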

[17] = target: Cellular tumor antigen p53 (Homo sapiens) (UniProt P04637); test: TOX21_p53_BLA_p5_ratio: Tox21 HCT-116 p53 Agonism Beta-lactamase Assay, Ratio, Phase 5 (AID 2283599)
Method in brief: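 Beta-lactamase reporter ratio (blue 460 nm over green 530 nm, 405 nm excitation) after 2 h CCF4-AM loading, in HCT-116 cells exposed 16 h at 37 C to compounds pinned at 217-fold dilution. Increases relative to DMSO baseline scored.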

[18] = target: Cellular tumor antigen p53 (Homo sapiens) (UniProt P04637); test: TOX21_p53_BLA_p4_ratio: Tox21 HCT-116 p53 Agonism Beta-lactamase Assay, Ratio, Phase 4 (AID 2283601)
Method in brief: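 Signal is the blue/green (460nm/530nm) ratio of cleaved versus uncleaved CCF4-AM substrate, read after 2 h substrate loading. Cells were HCT116 carrying the p53-responsive beta-lactamase reporter, dosed 16 h at 37C, 5% CO2; CellTiter-Glo measured in parallel.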

[19] = TOX21_p53_BLA_p5_viability: Viability Assessment in the Tox21 HCT-116 p53 Agonism Beta-lactamase Assay, Phase 5 (AID 2283600)
Method in brief: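 Seeded cells (4000/well) settle 5 h before compound addition. Plates then incubate 16 h at 37C, receive FRET substrate for 2 h, and finally CellTiter-Glo, with luminescence measured after a 30 min room-temperature incubation.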

Measured: AC50

COCCOC[C@H](CC1(C(=O)NC2CCC(C(=O)O)CC2)CCCC1)C(=O)Oc1ccc2c(c1)CCC2 (stereo not given in full)
not listed: [19]
inactive: all other assays above

O=c1c(O)c(-c2ccc(O)c(O)c2)oc2cc(O)cc(O)c12
inactive: [1] | [2] | [3] | [4] | [5] | [6] | [7] | [9] | [10] | [11] | [12] | [14] | [16] | [19]
active: [8] 0.322 µM | [13] 20.2 µM [middle of 4 runs] | [16] 34.7 µM | [17] 44.4 µM [middle of 4 runs] | [18] 22.8 µM [middle of 4 runs]

Cc1ccc(N(C)C)cc1
active: [8] 26.6 µM
not listed: [7]
inactive: all other assays above
